Results: article PMC5540273 (PLoS ONE, 2017)

How the values were obtained:
Conditions in all cases: concentration: 1 μM, replicates: in singlicate; n = 1
ERK1 = tested on: T1, ERK1
T1 construct: gene MAPK3

ERK2 = tested on: T2, ERK2
T2 construct: gene MAPK1

ERK3 = tested on: T3, ERK3
T3 construct: gene MAPK6

ERK4 = tested on: T4, ERK4
T4 construct: gene MAPK4

ERK5 = tested on: T5, ERK5
T5 construct: gene MAPK7

ERK8 = tested on: T6, ERK8
T6 construct: gene MAPK15

ERN1 = tested on: ERN1
FAK = tested on: T7, FAK
T7 construct: gene PTK2

FER = tested on: FER
FES = tested on: FES
FGFR1 = tested on: FGFR1
FGFR2 = tested on: FGFR2
FGFR3 = tested on: FGFR3
FGFR4 = tested on: FGFR4
FGR = tested on: FGR
FLT1 = tested on: FLT1
FLT3-autoinhibited = tested on: FLT3-autoinhibited
FLT3 = tested on: FLT3
FLT4 = tested on: FLT4
FRK = tested on: FRK
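Note: KINOMEscan kinase panel screen.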

Compound | %Inh (ERK1) [%] | %Inh (ERK2) [%] | %Inh (ERK3) [%] | %Inh (ERK4) [%] | %Inh (ERK5) [%] | %Inh (ERK8) [%] | %Inh (ERN1) [%] | %Inh (FAK) [%] | %Inh (FER) [%] | %Inh (FES) [%] | %Inh (FGFR1) [%] | %Inh (FGFR2) [%] | %Inh (FGFR3) [%] | %Inh (FGFR4) [%] | %Inh (FGR) [%] | %Inh (FLT1) [%] | %Inh (FLT3-autoinhibited) [%] | %Inh (FLT3) [%] | %Inh (FLT4) [%] | %Inh (FRK) [%]
COc1cccc(NC(=O)NC2CCN(c3ccnc(Nc4cc(OC)c(OC)c(OC)c4)n3)C2)c1 (centres unmarked) [GSK1379763] | 0 | 0 | 7 | 25 | 0 | 0 | 7 | 0 | 0 | 8 | 0 | 0 | 8 | 1 | 25 | 24 | 14 | 62 | 37 | 0
Nc1ncc(-c2ccc3nccc(-c4ccncc4)c3c2)cc1S(=O)(=O)N1CCOCC1 [GSK1627798] | 0 | 0 | 0 | 10 | 0 | 45 | 0 | 2 | 11 | 0 | 0 | 0 | 6 | 0 | 24 | 22 | 0 | 0 | 0 | 8
c1ccc(Oc2ccc(Nc3ccnc4cc(-c5ccc(CNCCN6CCOCC6)o5)ccc34)cc2)nc1 [GW567145] | 0 | 0 | 0 | 0 | 0 | 0 | 26 | 0 | 0 | 5 | 0 | 4 | 10 | 0 | 68 | 3 | 8 | 91 | 0 | 13
COc1cc(Nc2nccc(N3CCC(NC(=O)c4cc5ccccc5s4)C3)n2)cc(OC)c1OC (centres unmarked) [GSK1379760] | 12 | 9 | 0 | 0 | 0 | 0 | 6 | 0 | 34 | 0 | 0 | 0 | 18 | 0 | 23 | 36 | 3 | 33 | 26 | 9
Cl.c1ccc(-c2ccc3c(Nc4ccc5[nH]ccc5c4)ccnc3c2)nc1 [GW440138] | 8 | 0 | 0 | 6 | 0 | 0 | 0 | 0 | 0 | 0 | 63 | 63 | 58 | 29 | 53 | 98.1 | 0 | 0 | 92.9 | 17
COc1cc(Nc2nccc(N3CCC(NC(=O)Nc4cccc(C(C)=O)c4)C3)n2)cc(OC)c1OC (centres unmarked) [GSK1379753] | 0 | 0 | 9 | 15 | 0 | 0 | 5 | 0 | 22 | 0 | 3 | 0 | 9 | 14 | 14 | 19 | 0 | 63 | 6 | 0
Cc1ccc(F)c(C(=O)Nc2cccc(-c3nn4ccccc4c3-c3ccnc(Nc4cccc(F)c4)n3)c2)c1F [GSK361061] | 26 | 0 | 16 | 21 | 0 | 0 | 25 | 0 | 40 | 0 | 19 | 0 | 21 | 11 | 91.4 | 94.5 | 0 | 78 | 82 | 86
CN1CCN(CCCNc2nccc(-c3c(-c4ccc(F)cc4)nn4cc(C(F)(F)F)ccc34)n2)CC1 [GW621581] | 0 | 0 | 0 | 5 | 0 | 31 | 0 | 0 | 0 | 0 | 25 | 0 | 0 | 0 | 6 | 33 | 0 | 0 | 16 | 5
O=C(NC1CCN(c2ccnc(Nc3ccc(F)cc3)n2)C1)c1cc2ccccc2s1 (centres unmarked) [GSK1379716] | 4 | 23 | 1 | 31 | 0 | 0 | 0 | 0 | 44 | 12 | 0 | 3 | 16 | 13 | 25 | 20 | 0 | 0 | 3 | 18
CC(=O)N1CCN(c2ccc(Nc3nccc(-c4sc(C(C)C)nc4-c4cccc(NS(=O)(=O)c5cccc(Cl)c5)c4)n3)cn2)CC1 [GSK1660437] | 0 | 98.8 | 0 | 0 | 0 | 66 | 44 | 3 | 35 | 0 | 20 | 0 | 7 | 0 | 78 | 81 | 9 | 33 | 82 | 70
